Assay results taken from PubChem BioAssay (EPA / NIEHS).
Results filed as inconclusive are left out. Active and inactive are the calls of the source. Rule for the calls: active = hit-call score of the fitted dose curve at least 0.9, where 1 is the maximum; inconclusive = response in the unintended direction; inactive = score below 0.9.

What was measured:
[1] = TOX21_p53_BLA_p2_viability: Viability Assessment in the Tox21 HCT-116 p53 Agonism Beta-lactamase Assay, Phase 2 (AID 2283591);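 note: compound exposure lasted 16 h at 37 °C; actives lower the ATP signal meaning cytotoxicity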
In short: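 HCT116 p53-bla cells, 4000/well, dosed after 5 h plating (217-fold dilution of DMSO stocks) and incubated 16 h at 37C. Viability taken as cellular ATP by CellTiter-Glo luminescence after 30 min RT; signal loss marks cytotoxicity.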

[2] = target: Cellular tumor antigen p53 (Homo sapiens) (UniProt P04637); assay: TOX21_p53_BLA_p2_ratio: Tox21 HCT-116 p53 Agonism Beta-lactamase Assay, Ratio, Phase 2 (AID 2283592)
Cellular tumor antigen p53 (Homo sapiens), sequence (P04637 whole entry, looked up): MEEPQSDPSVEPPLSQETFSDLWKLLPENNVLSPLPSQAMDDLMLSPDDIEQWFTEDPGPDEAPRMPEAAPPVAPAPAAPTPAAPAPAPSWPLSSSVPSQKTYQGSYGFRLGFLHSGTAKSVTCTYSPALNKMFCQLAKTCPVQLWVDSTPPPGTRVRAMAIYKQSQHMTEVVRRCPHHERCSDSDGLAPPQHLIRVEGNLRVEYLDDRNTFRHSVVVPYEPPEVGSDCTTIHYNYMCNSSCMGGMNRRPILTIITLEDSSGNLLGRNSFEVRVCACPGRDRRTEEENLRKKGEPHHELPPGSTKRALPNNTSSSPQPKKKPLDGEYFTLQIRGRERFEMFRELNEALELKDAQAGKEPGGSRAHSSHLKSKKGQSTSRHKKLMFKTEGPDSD
In short: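 In this cell-based reporter format, HCT116 cells were dosed with chemicals delivered from DMSO by 217-fold dilution and incubated 16 h at 37C. Emission at 460 and 530 nm after 2 h CCF4-AM loading provided the ratio, fitted upward versus DMSO.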

[3] = TOX21_p53_BLA_p3_viability: Viability Assessment in the Tox21 HCT-116 p53 Agonism Beta-lactamase Assay, Phase 3 (AID 2283593);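 note: cells exposed to compound for 16 h before reading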
In short: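 HCT116 cells, 4000/well, dosed 5 h after plating by pin transfer (217-fold dilution from DMSO stock) and incubated 16 h at 37C, 5% CO2. Viability read as ATP luminescence with CellTiter-Glo after 30 min at room temperature.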

[4] = target: Cellular tumor antigen p53 (Homo sapiens) (UniProt P04637); assay: TOX21_p53_BLA_p3_ratio: Tox21 HCT-116 p53 Agonism Beta-lactamase Assay, Ratio, Phase 3 (AID 2283596)
In short: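 HCT116 p53-bla cells (4000/well) given compound in DMSO (217-fold dilution) after 5 h, incubated 16 h at 37C. CCF4-AM substrate 2 h at room temperature; 460/530 nm emission ratio, gain fitted against DMSO.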

[5] = TOX21_p53_BLA_p4_viability: Viability Assessment in the Tox21 HCT-116 p53 Agonism Beta-lactamase Assay, Phase 4 (AID 2283597);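 note: hits lower the luminescence signal meaning cytotoxicity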
In short: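 We seeded HCT116 p53 reporter cells at 4000/well and waited 5 h. We then added compounds in DMSO at a 217-fold dilution and incubated for 16 h. Viability was read as CellTiter-Glo luminescence after 30 min at RT.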

[6] = target: Cellular tumor antigen p53 (Homo sapiens) (UniProt P04637); assay: TOX21_p53_BLA_p5_ratio: Tox21 HCT-116 p53 Agonism Beta-lactamase Assay, Ratio, Phase 5 (AID 2283599)
In short: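 HCT-116 p53-bla cells (4000/well) plated 5 h, dosed with compound (217-fold DMSO dilution) for 16 h at 37 C; CCF4-AM substrate 2 h at room temperature. Activity is the 460/530 nm emission ratio (405 nm excitation), fitted in gain-of-signal direction versus DMSO.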

[7] = TOX21_p53_BLA_p5_viability: Viability Assessment in the Tox21 HCT-116 p53 Agonism Beta-lactamase Assay, Phase 5 (AID 2283600)
In short: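 Compounds, pinned from DMSO at 217-fold dilution, were left on the cells for 16 h. The viability endpoint was ATP content measured by CellTiter-Glo luminescence, where falling signal reflects cytotoxicity.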

[8] = target: Cellular tumor antigen p53 (Homo sapiens) (UniProt P04637); assay: TOX21_p53_BLA_p4_ratio: Tox21 HCT-116 p53 Agonism Beta-lactamase Assay, Ratio, Phase 4 (AID 2283601)
In short: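 HCT-116 p53 beta-lactamase reporter cells (4000/well) preincubated 5 h, then compound (217-fold dilution of DMSO stock) for 16 h at 37C. CCF4-AM substrate added 2 h at room temperature; 460/530 nm emission ratio fitted upward versus DMSO.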

Measured: AC50

CC(=O)Nc1ccccc1C
inactive: [1] | [2] | [3] | [4] | [5] | [6]

CCCCCCCCOc1ccc(C(=O)O)cc1
active: [3] 45.7 µM | [4] 79.4 µM
inactive: [1] | [2] | [5] | [6] | [7]

OC[C@H]1O[C@@H](O[C@H]2[C@H](O)[C@@H](O)C(O)O[C@@H]2CO)[C@H](O)[C@@H](O)[C@@H]1O (stereo partly drawn)
inactive: [1] | [2] | [3] | [4] | [5] | [6] | [7]

CCCCCCCCCCCC(=O)N(CCO)CCO
inactive: [1] | [2] | [3] | [4] | [5] | [6] | [7]

CC(C)=CCC1C(=O)N(c2ccccc2)N(c2ccccc2)C1=O
active: [1] 32.6 µM | [2] 7.19 µM | [3] 34.3 µM | [4] 10.2 µM | [5] 33.5 µM | [6] 7.67 µM | [7] 42.1 µM
inactive: [8]

CC=C(C)C#N
inactive: [1] | [2] | [3] | [4] | [5] | [6] | [7]

Clc1ccc(Cn2c(CN3CCCC3)nc3ccccc32)cc1
inactive: [1] | [2] | [3] | [4] | [5] | [6] | [7]

CCCOC(C(=O)OC1CCN(C)CC1)(c1ccccc1)c1ccccc1
inactive: [1] | [2] | [3] | [4] | [5] | [6] | [7]

CCCCOCCOCCOCCCC
inactive: [1] | [2] | [3] | [4] | [5] | [6]

CC(C)=CCC/C(C)=C/CC/C(C)=C/CC/C(C)=C/CC1=C(C)C(=O)c2ccccc2C1=O
inactive: [1] | [2] | [3] | [4] | [5] | [6] | [7]

CC(=O)OC(C)C[N+](C)(C)C (stereo not drawn)
inactive: [1] | [2] | [3] | [4] | [5] | [6] | [7]

CCC(=O)c1ccc(O)cc1
inactive: [1] | [2] | [3] | [4] | [5] | [6] | [7]

CC(S)C(=O)NCC(=O)O (stereo not drawn)
inactive: [1] | [2] | [3] | [4] | [5] | [6] | [7]

O=c1cc(CO)occ1O
inactive: [1] | [2] | [3] | [4] | [5] | [6] | [7]

Nc1ccc(F)cc1F
inactive: [1] | [2] | [3] | [4] | [5] | [6] | [7]

CC(C)(C)c1cc(CO)cc(C(C)(C)C)c1O
inactive: [1] | [2] | [3] | [4] | [5] | [6] | [7]

OCCN1CCN(CC/C=C2/c3ccccc3Sc3ccc(C(F)(F)F)cc32)CC1
active: [5] 36.3 µM
inactive: [1] | [2] | [3] | [4] | [6] | [7]

COc1ccc2c(c1)OC(C)(C)C(c1ccccc1)C2c1ccc(OCCN2CCCC2)cc1 (stereo not drawn)
active: [3] 35.3 µM | [4] 43.8 µM | [5] 43.5 µM | [6] 36.7 µM | [7] 33.5 µM
inactive: [1] | [2]

CCC(=O)O[C@]1(C(=O)CCl)[C@@H](C)C[C@H]2[C@@H]3C[C@H](F)C4=CC(=O)C=C[C@]4(C)[C@@]3(F)[C@@H](O)C[C@@]21C
inactive: [1] | [2] | [3] | [4] | [5] | [6] | [7] | [8]

Cc1cc(C)c(N=Nc2c(O)c(S(=O)(=O)O)cc3cc(S(=O)(=O)O)ccc23)cc1C
inactive: [1] | [2] | [3] | [4] | [5] | [6] | [7]

CO/N=C(\C(=O)N[C@@H]1C(=O)N2C(C(=O)O)=C(CSC(=O)c3ccco3)CS[C@H]12)c1csc(N)n1
inactive: [1] | [2] | [3] | [4] | [5] | [6] | [7]

COc1cc2c(cc1OC)-c1cc(=Nc3c(C)cc(C)cc3C)n(C)c(=O)n1CC2
active: [1] 39 µM | [2] 35.6 µM | [3] 33.4 µM | [4] 36.7 µM | [5] 36 µM | [6] 41.3 µM | [7] 32.7 µM

CC(C)c1ccc2oc3nc(N)c(C(=O)O)cc3c(=O)c2c1
inactive: [1] | [2] | [3] | [4] | [5] | [6] | [7]

C#C[C@]1(OC(C)=O)CC[C@H]2[C@@H]3CCC4=C/C(=N/O)CC[C@@H]4[C@H]3CC[C@@]21CC
active: [1] 37.2 µM | [2] 40.4 µM | [3] 38.7 µM | [4] 42.8 µM | [5] 38.2 µM | [6] 40.6 µM | [7] 37.1 µM

CC(C)C(=O)OCC(=O)[C@@]12O[C@H](C3CCCCC3)O[C@@H]1C[C@H]1[C@@H]3CCC4=CC(=O)C=C[C@]4(C)[C@H]3[C@@H](O)C[C@@]12C
inactive: [1] | [2] | [3] | [4] | [5] | [6] | [7]

Cc1cccc(CN2CCN(C(c3ccccc3)c3ccc(Cl)cc3)CC2)c1 (stereo not drawn)
inactive: [1] | [2] | [3] | [4] | [5] | [6] | [7]

Cc1nc(NS(=O)(=O)c2ccc(N)cc2)nc(C)c1Br
inactive: [1] | [2] | [3] | [4] | [5] | [6] | [7]

CC(C)[C@H](N)C(=O)OCC(CO)OCn1cnc2c(=O)[nH]c(N)nc21 (stereo partly drawn)
inactive: [1] | [2] | [3] | [4] | [5] | [6] | [7]

O=C(O)c1c(Cl)c(Cl)c(Cl)c(Cl)c1-c1c2cc(I)c(=O)c(I)c-2oc2c(I)c(O)c(I)cc12
active: [1] 37.2 µM | [3] 13.6 µM | [5] 44.1 µM | [8] 43.1 µM
inactive: [2] | [4] | [6] | [7]

C/C(=C(\CCOC(=O)c1ccccc1)SS/C(CCOC(=O)c1ccccc1)=C(/C)N(C=O)Cc1cnc(C)nc1N)N(C=O)Cc1cnc(C)nc1N
inactive: [1] | [2] | [3] | [4] | [5] | [6] | [7] | [8]

CC1CCCO1 (stereo not drawn)
active: [6] 85.2 µM
inactive: [1] | [2] | [3] | [4] | [5] | [7]

CC1=CC[C@H](CC=O)C1(C)C
inactive: [1] | [2] | [3] | [4] | [5] | [6]

CNC[C@H](O)c1ccc(O)c(O)c1
inactive: [1] | [2] | [3] | [4] | [5] | [6] | [7] | [8]

CC(CO)(CO)C(=O)O
inactive: [1] | [2] | [3] | [4] | [5] | [6] | [7]

Cc1ccsc1C(=CCCN1CCC[C@@H](C(=O)O)C1)c1sccc1C
inactive: [1] | [2] | [3] | [4] | [5] | [6] | [7]

Cc1nnc(NS(=O)(=O)c2ccc(N)cc2)s1
inactive: [1] | [2] | [3] | [4] | [5] | [6] | [7] | [8]

Cc1cnc(C(=O)O)c[n+]1[O-]
inactive: [1] | [2] | [3] | [4] | [5] | [6] | [7] | [8]

COCC1=C(C(=O)OC(C)OC(=O)OC(C)C)N2C(=O)[C@@H](NC(=O)/C(=N\OC)c3csc(N)n3)[C@H]2SC1 (stereo partly drawn)
inactive: [1] | [2] | [3] | [4] | [5] | [6] | [7] | [8]

CCC(C)(C)c1ccc(CC(C)CN2C[C@@H](C)O[C@@H](C)C2)cc1 (stereo partly drawn)
active: [5] 32.7 µM
inactive: [1] | [2] | [3] | [4] | [6] | [7] | [8]

CC1=C(/C=C/C(C)=C/C=C/C(C)=C\C=O)C(C)(C)CCC1
inactive: [2] | [8]
active: [1] 72.1 µM | [3] 64.9 µM | [4] 75.3 µM | [5] 80.9 µM | [6] 66.7 µM | [7] 74.6 µM

CCCC(C)c1ccccc1O (stereo not drawn)
inactive: [1] | [2] | [3] | [4] | [5] | [6] | [7] | [8]

C=C1/C(=C\C=C2/CCC[C@]3(C)[C@@H]([C@H](C)CCCC(C)(C)O)CC[C@@H]23)C[C@@H](O)C[C@@H]1O
active: [1] 19.8 µM | [2] 37.8 µM | [3] 24.5 µM | [4] 25.4 µM | [5] 13 µM | [6] 27 µM | [7] 21 µM | [8] 26.1 µM

OC[C@@H](O)[C@@H](O[C@@H]1O[C@H](CO)[C@H](O)[C@H](O)[C@H]1O)[C@H](O)[C@@H](O)CO
inactive: [1] | [2] | [3] | [4] | [5] | [6] | [7] | [8]

Nc1[nH]c(=O)ncc1F
inactive: [1] | [2] | [3] | [4] | [5] | [6] | [7] | [8]

Cc1ccc(O)c(O)c1
active: [1] 40.8 µM | [3] 41.5 µM | [5] 41 µM | [6] 66 µM | [7] 42 µM
inactive: [2] | [4] | [8]

O=C(O)COC(=O)Cc1ccccc1Nc1c(Cl)cccc1Cl
inactive: [1] | [2] | [3] | [4] | [5] | [6] | [7] | [8]

C=CC(=O)O
inactive: [1] | [2] | [3] | [4] | [5] | [6] | [7] | [8]
